Active and inactive are the calls of the source. Rule for the calls: active = hit-call score of the fitted dose curve at least 0.9, where 1 is the maximum; inactive = score below 0.9.
Read-out: Monokine induced gamma interferon (MIG), CXCL9 (gene 4283)
Experiment: BSK_SAg_MIG: BioMAP Diversity Plus: SAg Assay for Monokine induced gamma interferon (MIG) Biomarker Activity (AID 2283092)
Settings: primary human HUVEC with PBMC; actives raise or lower the signal
Experimental: BSK_SAg is a cell-based, multiplexed-readout assay that uses umbilical vein endothelium and peripheral blood mononuclear cells, a human vascular primary cell co-culture, with measurements taken at 24 hours after chemical dosing in a 96-well plate.BSK_SAg_MIG is an assay component measured in the BSK_SAg assay. It measures MIG antibody related to regulation of gene expression using ELISA technology.Data from the assay component BSK_SAg_MIG was analyzed into 1 assay endpoint. This assay endpoint, BSK_SAg_MIG, was analyzed with bidirectional fitting relative to DMSO as the negative control and baseline of activity. Using a type of binding reporter, gain or loss-of-signal activity can be used to understand changes in the signaling as they relate to the gene CXCL9. Furthermore, this assay endpoint can be referred to as a primary readout, because this assay has produced multiple assay endpoints where this one serves a signaling function. To generalize the intended target to other relatable targets, this assay endpoint is annotated to the cytokine intended target family, where the subfamily is chemotactic factor.
The levels of cell surface (or secreted, indicated by the prefix "s") biomarker endpoints were measured by ELISA. Overt cytotoxicity to cells in confluent adherent cultures (all systems other than the BT system) was assessed by measuring total protein levels using sulforhodamine B (SRB) staining in parallel cultures at the time of biomarker measurements, indicated as SRB endpoints. For proliferation assays for adherent cell types, individual cell types are cultured at sub-confluence and relative cell numbers quantified by SRB staining at time points optimized for each system (48 h: 3C and CASM3C systems; 72 h: BT and HDF3CGF systems; 96 h: SAg system). SRB was performed by staining cells with 0.1% SRB after fixation with 10% TCA and reading wells at 560 nm.Viability and proliferation of PBMC (T cells) was quantified by Alamar Blue reduction for the SAg and BT systems. For PBMC viability (referred to as PBMC Cytotoxicity within the assay endpoint names), cells were plated (75,000/well in a 96-well plate) and then chemical samples added for 1 h before addition of activators, SEB and TSST-1 (20 ng/mL final concentration each). Cells were incubated for 90 h. Then, Alamar Blue (20 uL/well) (Invitrogen, Cat DAL1100) was added for 6 h, and the plates were read with a fluorescence microplate reader at 546/580 nm (excitation/emission). For PBMC proliferation, cells were plated and activated as above but incubated for only 16 h prior to addition of Alamar Blue. Plates were read after 6 h.

outcome, inactive:
CC(C=O)Cc1ccc(C(C)(C)C)cc1 (stereo not given)
C=C(C)C(=O)OCC(CC)(COC(=O)C(=C)C)COC(=O)C(=C)C
C=C(C)[C@H]1CC=C(C)C(=O)C1
CN(C)C(=S)SC(=S)N(C)C
COc1cc(Cl)c(OC)cc1N
CN(c1nccc(=O)[nH]1)C1CCN(c2nc3ccccc3n2Cc2ccc(F)cc2)CC1
CSCCC=O
C=CC(C)(O)CCC=C(C)C (stereo not given)
C[C@@H]1CCN(C(=O)[C@H](CCCN=C(N)N)NS(=O)(=O)c2cccc3c2NC[C@H](C)C3)[C@@H](C(=O)O)C1
O=CN1CCOCC1
c1ccc(Oc2ccccc2)cc1
C=C(C)C(=O)OCCOCCOCCOCCOC(=O)C(=C)C
O=C(Nc1ccc2c(O)c(N=Nc3ccc(N=Nc4ccc(S(=O)(=O)O)cc4)cc3)c(S(=O)(=O)O)cc2c1)c1ccccc1
CCN(CC)C(=O)N(CC)CC
CC1(C)CCC[C@]2(C)[C@H]3CCO[C@]3(C)CC[C@@H]12
CCCCCCC(CO)CCCC (stereo not given)
CCCCCC(C=O)=Cc1ccccc1
c1ccc2cc(Nc3ccc(Nc4ccc5ccccc5c4)cc3)ccc2c1
IC(I)I
O=C1OC[C@H](Cc2cccc(O)c2)[C@H]1Cc1cccc(O)c1
CS(=O)(=O)OCCCCOS(C)(=O)=O
CCOC(=O)C(C#N)=C(c1ccccc1)c1ccccc1
C=C(C)C(=O)OCCOCCOCCOC(=O)C(=C)C
CCCCCCCCCCCCCCCC(=O)OC/C=C(C)/C=C/C=C(C)/C=C/C1=C(C)CCCC1(C)C
COc1ccc(CCN2CCC(Nc3nc4ccccc4n3Cc3ccc(F)cc3)CC2)cc1
CC(C)(N=C=O)c1cccc(C(C)(C)N=C=O)c1
O=C1c2ccccc2C(=O)c2c(O)ccc(O)c21
C1=CC2C3C=CC(C3)C2C1 (stereo not given)
CC=Cc1ccc(OCC)c(O)c1
CCCCN(CCCC)C(=O)N(CCCC)CCCC
Cc1cc(CCC(=O)OCCOCCOCCOC(=O)CCc2cc(C)c(O)c(C(C)(C)C)c2)cc(C(C)(C)C)c1O
CN(C)C(=O)Nc1ccc(Oc2ccc(Cl)cc2)cc1
CS(=O)(=O)c1ccc(C2=C(c3ccccc3)C(=O)OC2)cc1
O=C1OC2(c3ccccc31)c1ccc(O)c(Br)c1Oc1c2ccc(O)c1Br
CCCCOC(=O)CCCCCCCC(=O)OCCCC
CC1(C)C2=CCCC(C)(C)[C@]23CC[C@H]1C3

AC50, active:
CC(=O)C1(C)CC2=C(CCCC2(C)C)CC1C (stereo not given) 33.9 µM
c1ccc(CCc2ccccc2)cc1 34.1 µM
CCC(C)c1cc([N+](=O)[O-])cc([N+](=O)[O-])c1OC(=O)OC(C)C (stereo not given) 9.7 µM
CC(C)(C)CC(C)(C)c1ccc(OCCOCC[N+](C)(C)Cc2ccccc2)cc1 6.44 µM

Source: PubChem BioAssay (EPA / NIEHS)
